Test results: PubChem BioAssay (NCI)
The panel holds about 79,000 compounds, 15% with a hit somewhere; the sample as a whole holds those more often. A number with no mark means an inactive call. Activity calls are given as the source filed them. No stated cut-off is given here; in the data, active means growth inhibition above about 70%; inactive means the rest.

Tests used:
[1] = NCI Yeast Anticancer Drug Screen. Data for the rad50 strain (AID 155);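 further: 0% = growth of vehicle-only cultures of the same strain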; conditions: S. cerevisiae rad50 strain growth inhibition, active compounds read high
In short: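 Genetically altered yeast (DNA repair pathway); compound treatment; growth inhibition vs vehicle ctrl.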

[2] = NCI Yeast Anticancer Drug Screen. Data for the mec2-1 strain (AID 157); conditions: S. cerevisiae mec2-1 strain, active compounds read high
In short: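 Readout is yeast growth inhibition, normalised to vehicle-treated controls, in the mec2-1 strain exposed to compound.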

[3] = NCI Yeast Anticancer Drug Screen. Data for the sgs1 mgt1 strain (AID 161);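 further: 0% = growth of cultures given vehicle only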; conditions: S. cerevisiae sgs1 mgt1 strain, active compounds read high
In short: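 Yeast cells carrying a defined DNA-repair defect were exposed to test compounds. Growth inhibition was measured relative to vehicle-treated controls.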

[4] = NCI Yeast Anticancer Drug Screen. Data for the cln2 rad14 strain (AID 165);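 further: 0% = growth equal to vehicle treated cultures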; conditions: S. cerevisiae cln2 rad14 strain, active compounds read high
In short: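 Relative to vehicle controls, growth inhibition of compound-treated cln2 rad14 yeast was recorded.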

[5] = NCI Yeast Anticancer Drug Screen. Data for the bub3 strain (AID 167); conditions: S. cerevisiae bub3 mutant strain, active compounds read high
In short: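 Yeast carrying a defined mutation is treated with each compound, and growth is compared with that of vehicle-exposed cells to give inhibition.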

[6] = NCI Yeast Anticancer Drug Screen. Data for the mlh1 rad18 strain (AID 175); conditions: S. cerevisiae mlh1 rad18 strain growth inhibition, active compounds read high
In short: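 Test agents were incubated with a yeast strain of defined genotype (DNA damage repair defect). Inhibition of growth was derived by comparison with vehicle-exposed cultures.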

[7] = at 5.0 µM (retest, dose inferred, filed as 0.5)
[8] = at 50.0 µM (retest, dose inferred, filed as 5.0)

Row | SMILES | growth inhibition [1, 7] | growth inhibition [1, 8] | growth inhibition ([1]; at 50.0 µM) | growth inhibition [2, 7] | growth inhibition [2, 8] | growth inhibition ([2]; at 50.0 µM) | growth inhibition [3, 7] | growth inhibition [3, 8] | growth inhibition ([3]; at 50.0 µM) | growth inhibition [4, 7] | growth inhibition [4, 8] | growth inhibition ([4]; at 50.0 µM) | growth inhibition [5, 7] | growth inhibition [5, 8] | growth inhibition ([5]; at 50.0 µM) | growth inhibition [6, 7] | growth inhibition [6, 8] | growth inhibition ([6]; at 50.0 µM)
1 | CCSC1(SCC)C(=O)OC2=C(CCCC2)C1N1CCOCC1 (configuration not stated) | 1% | 21% | 34.1% | 2% | 12% | 14.2% | 0% | 18% | 0.35% | -2% | 31% | 34.9% | -4% | 11% | 13.3% | -1% | 24% | 15.6%
2 | Cc1ccc(NN)cc1 | 23% | 97% (active) | 83.8% (active) | 0% | 69% | 40.7% | 26% | 46% | 70.3% (active) | 4% | 75% (active) | 21.1% | 3% | 96% (active) | 52.6% | 11% | 94% (active) | 80.5% (active)
3 | O=C1OCC2=C1C(c1ccc(Cl)cc1)c1cc3c(cc1O2)OCO3 (configuration not stated) | 8% | 10% | -23.4% | 9% | 8% | -20.4% | 4% | 16% | -5.5% | 2% | 18% | 19.4% | 17% | 21% | 6.15% | 17% | 7% | -15.8%
4 | OC(CBr)c1c(Br)ccc2ccccc12 (configuration not stated) | 3% | 65% | 53.6% | -6% | 82% (active) | 5.75% | 3% | 77% (active) | 48% | -3% | 65% | 32.9% | -1% | 77% (active) | 20.4% | 20% | 90% (active) | 74.7% (active)
5 | Cc1ccc(C)c(C(=O)CCN)c1 | -2% | 5% | 3.45% | 1% | 1% | -10.7% | 0% | -2% | 0.3% | 6% | 2% | 84.8% (active) | 7% | 8% | -5.3% | 2% | 6% | 3.55%
6 | OC(c1ccccc1)c1cccc(Br)c1 (configuration not stated) | -2% | 67% | 76.5% (active) | -11% | 77% (active) | 59.8% | -13% | 55% | 52.9% | -1% | 48% | 42.6% | -3% | 68% | 30.1% | 14% | 77% (active) | 87.2% (active)
7 | O=C1c2ccccc2C(=O)c2sc(Nc3ccc([N+](=O)[O-])cc3)nc21 | 89% (active) | 98% (active) | 60.3% | 91% (active) | 99% (active) | 77.4% (active) | 99% (active) | 99% (active) | 58.1% | 62% | 99% (active) | 29% | 100% (active) | 99% (active) | 80.7% (active) | 90% (active) | 99% (active) | 84.5% (active)
8 | COc1ccc(-c2cc(-c3ccc(OC)cc3OC)[n+](C)c(-c3ccc(OC)cc3OC)c2)cc1 | 97% (active) | 98% (active) | 90% (active) | 98% (active) | 99% (active) | 93% (active) | 98% (active) | 99% (active) | 86.2% (active) | 97% (active) | 98% (active) | 88.2% (active) | 98% (active) | 99% (active) | 81.8% (active) | 97% (active) | 99% (active) | 93% (active)
9 | CCCCCCCCCCCCNC(=O)C[n+]1cccc(C(=O)Nc2ccccc2)c1 | 99% (active) | 97% (active) | 98.8% (active) | 100% (active) | 99% (active) | 98.8% (active) | 99% (active) | 98% (active) | 99.5% (active) | 99% (active) | 98% (active) | 98.6% (active) | 99% (active) | 98% (active) | 98.2% (active) | 99% (active) | 98% (active) | 98.2% (active)
